MgrA-DNA mod = S. aureus MgrA-DNA binding modulation. fluorescence polarization. inhibition, % (no concentration beside the values). 0.13% of 84,000 active. AID 602314; in the data active means inhibition above about 30%, passing the limit was not always enough;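 further: 0% = protein plus DNA without compound and 100% = DNA alone without protein; higher means less MgrA bound to DNA so lower polarization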
* = called active by the depositor. Many of the other results were omitted from the sample, so hits are more common in it than they were.

SMILES	MgrA-DNA mod
O=C(O)Cc1c[nH]c2ccccc12	1.4
COc1cccc(-n2cc(C(=O)N(C)c3ccccc3)c3ccccc3c2=O)c1	2.5
CC(=O)Nc1sccc1C(=O)O	-1.9
O=C(O)c1ccc(-c2ccccc2)cc1	5.2
CCOCCOC(=O)C1=C(C)NC2=C(C(=O)CC(c3ccccc3)C2)C1c1ccc(N(CC)CC)cc1 (stereo not drawn)	-2.0
Cc1ccc(/C=C2/SC(=S)N(CCc3ccc(Cl)cc3)C2=O)o1	-2.1
CCN(CC)CCSc1nc2ccc(OC)cc2[nH]1	-0.8
Cc1ccc(N2C(=O)NC(=O)/C(=C/c3cc(Br)c(O)cc3O)C2=O)cc1	13.7
O=C(Nc1ccc(N2CCCCC2)cc1)c1ccncc1	2.5
Cc1ccc(S(=O)(=O)/C(C#N)=C/C2=Cc3ccccc3OC2)cc1	62.1*
O=C1c2ccc(S(=O)(=O)O)cc2-c2nc(-c3ccccc3)nc3ccc(Cl)c1c23	80.9*
CC(C)c1ccc(C2C(C#N)=C(N)C(C#N)(C#N)C3=CCN(C)CC32)cc1 (stereo not drawn)	8.7
CC(=O)Nc1ccc(C(=O)O)cc1NC(C)=O	-0.3
CCOc1ccc(C(=O)NCC2CCN(c3nc(C)cc(C)n3)CC2)cc1	-0.4
O=C1c2c(O)ccc(O)c2C(=O)c2c(NCCNCCO)ccc(NCCNCCO)c21	47.4*
Fc1ccc(C2Nc3ccc(Br)cc3C3C=CCC32)cc1 (stereo not drawn)	-2.2
Cn1c(CNC(=O)c2cccs2)cc2ccccc21	-0.3
O=C(CC1OC(=O)c2ccccc21)NCc1ccc(Cl)cc1 (stereo not drawn)	-2.0
CN1CCCc2cc(CN)ccc21	62.8*
CCc1ccc(C2=CC(=O)C=CC2=O)cc1	14.6
Cc1ccc(C)n1-c1sccc1C(=O)O	88.5*
CCCN1CC=C2C(C1)C(c1ccc(C(=O)OC)cc1)C(C#N)=C(N)C2(C#N)C#N (stereo not drawn)	9.2
CCSc1nc(C)c2cc(OC)ccc2n1	1.2
Nc1ccc(-c2nc3ccccc3n2CCCOc2ccccc2)cc1	-1.2
COc1ccc(CNC(=O)c2ccc(N3CCCS3(=O)=O)cc2)cc1	0.5
SMILES	MgrA-DNA mod
O=C(COC(=O)c1ccc(Cl)nc1)NCc1ccccc1	0.0
COc1cc(/C=C2\N=C(c3ccc(Cl)c([N+](=O)[O-])c3)OC2=O)cc(Br)c1OC(C)=O	0.6
CN1CCCc2cc(/C=C3\CC/C(=C/c4ccc5c(c4)N(C)CCC5)C3=O)ccc21	18.4
COc1nc(N2CCOCC2)nc(N2CCN(c3ccc(F)cc3)CC2)n1	-3.2
Cc1ccc(C)n1-c1ccc(C(=O)NNC(=O)c2cc(C(F)(F)F)cc(C(F)(F)F)c2)cc1	-1.5
Cc1ccc(C)n1-c1cccc(N)c1	2.5
Cc1ccc(C)n1-c1sccc1C(=O)CC#N	3.6
CCOC(=O)c1c(C)n(C)c2c1cc(OC(=O)c1ccc(C)cc1)c1ccccc12	-2.2
CCOC(=O)C1CCN(C(=O)CSc2ccc3ccccc3c2)CC1	-1.6
O=C(CSc1nc2ccccc2c(=O)n1-c1ccccc1)N1CCOCC1	-0.9
CCCN1C/C(=C/c2ccsc2)C(=O)/C(=C/c2ccsc2)C1	-12.4
N#Cc1c(-c2cccs2)cc(-c2ccccc2)[nH]c1=O	0.4
CCCc1c(C)[nH]c2ccc(C(=O)O)cc2c1=S	54.1*
O=C(CCNc1ccccc1C(=O)O)c1ccccc1	-4.6
CCC(C)N1C(=O)/C(=C\c2cnn(-c3ccccc3)c2)C(=O)NC1=S (stereo not drawn)	63.2*
CCOC(=O)C(C(=O)O)c1ccccc1 (stereo not drawn)	-1.3
O=C1CC(=O)c2c1cccc2[N+](=O)[O-]	35.4
O=C(CNCC1CCCO1)N1CCCC1 (stereo not drawn)	17.2
O=C1OC(c2ccccc2)OC(=O)C1=Cc1cccc(OCc2ccccc2)c1 (stereo not drawn)	55.8*
O=S(=O)(c1ccccc1)c1ccc(N2CCCCC2)cc1	1.5
O=C(O)c1cccc(-n2cccc2)c1	34.8
Cc1ccc(-c2ccccc2C(=O)O)cc1	-1.0
Cc1[nH]c2ccc(C(=O)O)cc2c1C	3.0
O=C(CSc1nnc(-c2ccco2)c(-c2ccco2)n1)N1c2ccccc2Sc2ccc(Cl)cc21	21.9
CCN1CC=C2C(C1)C(c1ccc(Cl)s1)C(C#N)=C(N)C2(C#N)C#N (stereo not drawn)	41.7*
SMILES	MgrA-DNA mod
CCOC(=O)c1ccc2c(c1)C1C=CCC1C(c1ccccc1F)N2 (stereo not drawn)	-1.4
COc1ccc(/C=C2\Oc3cc(OCc4cccc(C)c4)ccc3C2=O)cc1	2.2
CN1C(=O)/C(=C\C(=O)c2cccs2)c2ccccc21	-2.8
Cc1ccc(/C=C2\SC(=O)NC2=S)o1	81.0*
COC(=O)C(C(=O)OC)C(Nc1ccccc1)c1ccccc1 (stereo not drawn)	101.2*
N#Cc1c(C(F)(F)F)cc(-c2cccs2)[nH]c1=O	3.2
CN(C)CCC(=O)c1ccc2c(c1)OCCCO2	0.4
CCCCn1ncc(O)c(Cl)c1=O	-0.4
O=C(NC1(C(=O)O)CC1)OCC1c2ccccc2-c2ccccc21	-2.0
NC(Cc1c[nH]c2ccccc12)C(=O)O (stereo not drawn)	0.4
